Measurements published in the supplement of paper PMC4466140.

Target: SpBzz1-D2
Experiment: SPOT peptide array binding signal intensity (averaged, normalized) (arbitrary units (background-subtracted, floor 0; scale differs between SH3 domains)); higher = stronger binding of the SH3 domain to the peptide
How it was run: (§1)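 GST-fused SH3 domains from four yeast species were expressed in E. coli BL21(DE3), purified on glutathione Sepharose and incubated at 10 μg/ml overnight at 4°C in TBS-based blocking buffer on cellulose membranes carrying synthetic 15-mer peptides, with cysteines replaced by serines. Bound protein was detected with anti-GST antibody, an HRP anti-mouse secondary and luminol, then imaged and quantified with Genespotter. Binding signal is the normalized, background-subtracted spot intensity averaged over replicates, in arbitrary units that differ between domains.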

Binder | SPOT peptide array binding signal intensity
KKAPPPVVKPKPRNF | 0.5

Target: SpCyk3
Experiment: as above
How it was run: as §1

Binder | SPOT peptide array binding signal intensity
KKAPPPVVKPKPRNF | 1

Target: SpHof1
Experiment: as above
How it was run: as §1

Binder | SPOT peptide array binding signal intensity
KKAPPPVVKPKPRNF | 12

Target: SpHof1-2
Experiment: as above
How it was run: as §1

Binder | SPOT peptide array binding signal intensity
KKAPPPVVKPKPRNF | 13.2

Target: SpHof1-3
Experiment: as above
How it was run: as §1

Binder | SPOT peptide array binding signal intensity
KKAPPPVVKPKPRNF | 31

Target: SpHse1
Experiment: as above
How it was run: as §1

Binder | SPOT peptide array binding signal intensity
KKAPPPVVKPKPRNF | 117

Target: SpLsb1
Experiment: as above
How it was run: as §1

Binder | SPOT peptide array binding signal intensity
KKAPPPVVKPKPRNF | 1140

Target: SpLsb4
Experiment: as above
How it was run: as §1

Binder | SPOT peptide array binding signal intensity
KKAPPPVVKPKPRNF | 27

Target: SpMyo1
Experiment: as above
How it was run: as §1

Binder | SPOT peptide array binding signal intensity
KKAPPPVVKPKPRNF | 7

Target: SpNbp2
Experiment: as above
How it was run: as §1

Binder | SPOT peptide array binding signal intensity
KKAPPPVVKPKPRNF | 43

Target: SpPex13
Experiment: as above
How it was run: as §1

Binder | SPOT peptide array binding signal intensity
KKAPPPVVKPKPRNF | 3.5

Target: SpRvs167
Experiment: as above
How it was run: as §1

Binder | SPOT peptide array binding signal intensity
KKAPPPVVKPKPRNF | ≤ 0

Target: SpSla1-D1-D2
Experiment: as above
How it was run: as §1

Binder | SPOT peptide array binding signal intensity
KKAPPPVVKPKPRNF | 5.5

Target: SpSla1-D3
Experiment: as above
How it was run: as §1

Binder | SPOT peptide array binding signal intensity
KKAPPPVVKPKPRNF | 10.5

Target: AgAbp1
Experiment: as above
How it was run: as §1

Binder | SPOT peptide array binding signal intensity
RFKRHRLEFPFNESE | 154

Target: AgBbc1
Experiment: as above
How it was run: as §1

Binder | SPOT peptide array binding signal intensity
RFKRHRLEFPFNESE | 38.5

Target: AgBem1-D1
Experiment: as above
How it was run: as §1

Binder | SPOT peptide array binding signal intensity
RFKRHRLEFPFNESE | 120

Target: AgBzz1-D1
Experiment: as above
How it was run: as §1

Binder | SPOT peptide array binding signal intensity
RFKRHRLEFPFNESE | 58

Target: AgBzz1-D2
Experiment: as above
How it was run: as §1

Binder | SPOT peptide array binding signal intensity
RFKRHRLEFPFNESE | 71

Target: AgCyk3
Experiment: as above
How it was run: as §1

Binder | SPOT peptide array binding signal intensity
RFKRHRLEFPFNESE | ≤ 0

Target: AgFus1
Experiment: as above
How it was run: as §1

Binder | SPOT peptide array binding signal intensity
RFKRHRLEFPFNESE | 378

Target: AgHof1
Experiment: as above
How it was run: as §1

Binder | SPOT peptide array binding signal intensity
RFKRHRLEFPFNESE | 28

Target: AgHse1
Experiment: as above
How it was run: as §1

Binder | SPOT peptide array binding signal intensity
RFKRHRLEFPFNESE | 929

Target: AgLsb1
Experiment: as above
How it was run: as §1

Binder | SPOT peptide array binding signal intensity
RFKRHRLEFPFNESE | 1.5

Target: AgLsb4
Experiment: as above
How it was run: as §1

Binder | SPOT peptide array binding signal intensity
RFKRHRLEFPFNESE | 78

Target: AgMyo5
Experiment: as above
How it was run: as §1

Binder | SPOT peptide array binding signal intensity
RFKRHRLEFPFNESE | 0.75

Target: AgNbp2
Experiment: as above
How it was run: as §1

Binder | SPOT peptide array binding signal intensity
RFKRHRLEFPFNESE | 37

Target: AgRvs167
Experiment: as above
How it was run: as §1

Binder | SPOT peptide array binding signal intensity
RFKRHRLEFPFNESE | 5.33

Target: AgSho1
Experiment: as above
How it was run: as §1

Binder | SPOT peptide array binding signal intensity
RFKRHRLEFPFNESE | 46

Target: AgSla1-D1-D2
Experiment: as above
How it was run: as §1

Binder | SPOT peptide array binding signal intensity
RFKRHRLEFPFNESE | 98

Target: AgSla1-D3
Experiment: as above
How it was run: as §1

Binder | SPOT peptide array binding signal intensity
RFKRHRLEFPFNESE | 8

Target: CaAbp1-D1
Experiment: as above
How it was run: as §1

Binder | SPOT peptide array binding signal intensity
RFKRHRLEFPFNESE | 759

Target: CaAbp1-D2
Experiment: as above
How it was run: as §1

Binder | SPOT peptide array binding signal intensity
RFKRHRLEFPFNESE | 598

Target: CaBbc1
Experiment: as above
How it was run: as §1

Binder | SPOT peptide array binding signal intensity
RFKRHRLEFPFNESE | 107

Target: CaBem1-D1
Experiment: as above
How it was run: as §1

Binder | SPOT peptide array binding signal intensity
RFKRHRLEFPFNESE | 164

Target: CaBzz1-D1
Experiment: as above
How it was run: as §1

Binder | SPOT peptide array binding signal intensity
RFKRHRLEFPFNESE | 34.5

Target: CaBzz1-D2
Experiment: as above
How it was run: as §1

Binder | SPOT peptide array binding signal intensity
RFKRHRLEFPFNESE | 34.8

Target: CaCyk3
Experiment: as above
How it was run: as §1

Binder | SPOT peptide array binding signal intensity
RFKRHRLEFPFNESE | 3

Target: CaFus1
Experiment: as above
How it was run: as §1

Binder | SPOT peptide array binding signal intensity
RFKRHRLEFPFNESE | 608

Target: CaHof1
Experiment: as above
How it was run: as §1

Binder | SPOT peptide array binding signal intensity
RFKRHRLEFPFNESE | 1.5

Target: CaHse1
Experiment: as above
How it was run: as §1

Binder | SPOT peptide array binding signal intensity
RFKRHRLEFPFNESE | 16

Target: CaLsb1
Experiment: as above
How it was run: as §1

Binder | SPOT peptide array binding signal intensity
RFKRHRLEFPFNESE | ≤ 0

Target: CaLsb4
Experiment: as above
How it was run: as §1

Binder | SPOT peptide array binding signal intensity
RFKRHRLEFPFNESE | 31

Target: CaMyo5
Experiment: as above
How it was run: as §1

Binder | SPOT peptide array binding signal intensity
RFKRHRLEFPFNESE | 13.2
